Assay results published in PubChem BioAssay (Tox21).
Values joined by “and” are separate entries in the source; they are usually repeats but may differ in a detail not shown here. Equal entries are not always repeated. Results filed as inconclusive are left out. Where a call stands in place of a potency, no number is given. More than one record can exist for a structure, and the calls need not agree. Active and inactive are the calls of the source. Unless noted, calls follow the shape of the dose curve; as a rule, active = well fitted curve in the direction sought with a large enough effect in the repeat runs; inconclusive = weak or mixed curves; inactive = no such curve, though single readings can be large; an effect the other way counts as inactive or inconclusive.

How the values were obtained:
[1] = qHTS assay to identify small molecule antagonists of the androgen receptor (AR) signaling pathway using the MDA cell line in the presence of 0.5 nM R1881 - cell viability counter screen (AID 1259242); also: nearly all actives have a fitted effect of over 45% in size; also: potency is read from the fitted curve at half-maximal effect
Procedure, shortened: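 R1881 at 0.5 nM final stimulated MDA-kb2 cells during 16 hr compound treatment at 37C. Cytotoxicity read: CellTiter-Fluor fluorescence after 30 min.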

[2] = molecular target: Estrogen receptor (Homo sapiens) (UniProt P03372); experiment: qHTS assay to identify small molecule antagonists of the estrogen receptor alpha (ER-alpha) signaling pathway using the BG1 cell line in the presence of 0.1 nM 17-beta-estradiol (AID 1259244); also: nearly all actives have a fitted effect of over 50% in size; also: potency is read from the fitted curve at half-maximal effect
Procedure, shortened: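 VM7Luc4E2; 4xERE-luciferase; 0.1 nM E2 final; 22 h co-incubation, 37C; ONE-Glo luminescence after 30 min at room temperature.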

[3] = qHTS assay to identify small molecule phospholipidosis (PLD) inducers (AID 1259344; active = well fitted curve in the direction sought with a large enough effect; an effect the other way counts as inactive or inconclusive)
Procedure, shortened: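 Phospholipidosis is scored by imaging LipidTOX-stained pits in HepG2 cells exposed to compound for 24 h at 37 C; pit counts and integrated intensities per well and per cell serve as outputs.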

[4] = qHTS assay to identify small molecule HDAC inhibitors (AID 1259364); also: potency is read from the fitted curve at half-maximal effect;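 also: wild-type HCT-116 cells with endogenous class I/II HDAC activity; nearly all actives have a fitted effect of over 45% in size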
Procedure, shortened: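 Relative class I and II HDAC activity is taken from the luminogenic signal in HCT-116 cells, with compound exposure 2 hr and reagent development 30 min at room temperature.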

[5] = qHTS assay to identify small molecule HDAC inhibitors - cell viability counter screen (AID 1259365); also: nearly all actives have a fitted effect of over 50% in size; also: potency is read from the fitted curve at half-maximal effect
Procedure, shortened: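 HCT-116 (wild type), 1,500 cells/well, overnight 37C/5% CO2; compound in DMSO 2hr; CellTiter-Glo 30min RT; luminescence read.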

[6] = qHTS assay to identify small molecule agonists of the sonic hedgehog signaling (Shh) pathway (AID 1259368; calls by dose curve;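 also: NIH/3T3-derived 3T3Gli1-Luc cells carrying a stable Gli1-driven firefly luciferase reporter; series mostly up to about 92 µM; nearly all actives have a fitted effect of over 15% in size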)
Procedure, shortened: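 Mouse fibroblast (NIH/3T3) reporter cells with stably integrated Gli1-Luc were treated 24 hr with compound; firefly luciferase luminescence served as the read-out.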

[7] = qHTS assay to identify small molecule antagonists of the sonic hedgehog signaling (Shh) pathway (AID 1259369; calls by dose curve; also: nearly all actives have a fitted effect of over 45% in size; also: potency is read from the fitted curve at half-maximal effect)
Procedure, shortened: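 Conditioned medium drives Shh signalling in 3T3Gli1-Luc cells; compounds in DMSO co-applied, 24hr at 37 C, then luciferase luminescence.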

[8] = qHTS assay to identify small molecule agonists of the sonic hedgehog signaling (Shh) pathway - cell viability counter screen (AID 1259366); also: nearly all actives have a fitted effect of over 50% in size; also: potency is read from the fitted curve at half-maximal effect
Procedure, shortened: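 CellTiter-Fluor fluorescence read-out, 1 hr at 37C, added after 23hr compound exposure. Cells: 3T3 Gli1-Luc, an NIH/3T3 clone with stably integrated Gli1-Luc reporter, plated 4hr before compound.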

[9] = qHTS assay to identify small molecule antagonists of the sonic hedgehog signaling (Shh) pathway - cell viability counter screen (AID 1259367); also: nearly all actives have a fitted effect of over 55% in size; also: potency is read from the fitted curve at half-maximal effect
Procedure, shortened: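 Cells: 3T3 Gli1-Luc, 2,000/well, 4 hr pre-incubation. Compounds in DMSO, then conditioned medium. Incubation 24 hr, 37C, 5% CO2. CellTiter-Fluor at 23 hr, 1 hr, fluorescence.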

[10] = molecular target: Androgen receptor (Homo sapiens) (UniProt P10275); experiment: qHTS assay to identify small molecule antagonists of the androgen receptor (AR) signaling pathway using the MDA cell line in the presence of 0.5 nM R1881 (AID 1259243); also: nearly all actives have a fitted effect of over 50% in size
Procedure, shortened: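 We exposed MDA-kb2 cells to compounds under 0.5 nM R1881 stimulation for 16 hr at 37C and quantified MMTV-driven luciferase by luminescence.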

Chain of Estrogen receptor (Homo sapiens) (P03372 whole entry, looked up): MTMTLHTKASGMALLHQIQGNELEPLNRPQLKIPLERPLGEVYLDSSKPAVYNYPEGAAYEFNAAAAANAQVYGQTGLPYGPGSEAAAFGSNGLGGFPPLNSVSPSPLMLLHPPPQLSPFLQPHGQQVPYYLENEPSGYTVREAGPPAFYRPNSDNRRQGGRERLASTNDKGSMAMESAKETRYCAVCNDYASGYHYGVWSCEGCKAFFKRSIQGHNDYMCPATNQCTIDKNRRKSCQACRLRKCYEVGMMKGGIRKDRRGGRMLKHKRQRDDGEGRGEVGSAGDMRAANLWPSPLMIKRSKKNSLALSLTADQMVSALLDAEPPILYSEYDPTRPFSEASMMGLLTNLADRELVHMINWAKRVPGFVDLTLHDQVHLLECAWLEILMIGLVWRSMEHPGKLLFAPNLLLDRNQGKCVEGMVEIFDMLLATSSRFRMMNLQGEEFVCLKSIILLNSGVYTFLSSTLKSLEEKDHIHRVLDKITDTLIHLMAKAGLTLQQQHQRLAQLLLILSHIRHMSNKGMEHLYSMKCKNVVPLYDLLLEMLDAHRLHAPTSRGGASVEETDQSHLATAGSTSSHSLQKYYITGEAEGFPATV
Chain of Androgen receptor (Homo sapiens) (P10275 whole entry, looked up): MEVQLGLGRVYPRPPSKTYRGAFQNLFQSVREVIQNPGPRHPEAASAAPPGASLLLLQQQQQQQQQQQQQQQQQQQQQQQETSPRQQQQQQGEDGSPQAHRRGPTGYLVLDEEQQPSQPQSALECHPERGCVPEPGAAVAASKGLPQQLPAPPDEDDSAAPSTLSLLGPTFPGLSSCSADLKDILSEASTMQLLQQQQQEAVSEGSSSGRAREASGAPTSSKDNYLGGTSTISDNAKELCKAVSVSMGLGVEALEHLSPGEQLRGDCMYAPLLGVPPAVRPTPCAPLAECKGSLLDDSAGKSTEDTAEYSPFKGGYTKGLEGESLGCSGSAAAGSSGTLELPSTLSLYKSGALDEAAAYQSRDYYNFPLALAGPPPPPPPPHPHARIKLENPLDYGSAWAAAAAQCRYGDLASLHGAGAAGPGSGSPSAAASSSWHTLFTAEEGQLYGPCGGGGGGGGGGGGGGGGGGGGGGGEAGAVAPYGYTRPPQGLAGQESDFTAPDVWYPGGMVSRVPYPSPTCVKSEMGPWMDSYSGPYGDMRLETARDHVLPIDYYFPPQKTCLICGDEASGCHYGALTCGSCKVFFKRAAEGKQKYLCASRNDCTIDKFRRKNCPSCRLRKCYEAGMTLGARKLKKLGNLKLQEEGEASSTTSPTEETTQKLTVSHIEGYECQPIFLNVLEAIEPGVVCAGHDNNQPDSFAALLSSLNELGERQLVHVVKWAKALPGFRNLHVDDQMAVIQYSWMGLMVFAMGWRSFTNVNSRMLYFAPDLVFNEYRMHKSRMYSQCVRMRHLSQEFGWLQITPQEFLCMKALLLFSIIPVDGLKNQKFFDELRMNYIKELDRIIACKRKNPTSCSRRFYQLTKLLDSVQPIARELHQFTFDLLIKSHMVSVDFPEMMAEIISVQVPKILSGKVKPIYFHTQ

| Structure (SMILES) | Potency [1] | Potency [2] | outcome [3] | Potency [4] | Potency [5] | Potency [6] | Potency [7] | Potency [8] | Potency [9] | Potency [10] |
| --- | --- | --- | --- | --- | --- | --- | --- | --- | --- | --- |
| CN1C[C@H](C(=O)N[C@]2(C)O[C@@]3(O)[C@@H]4CCCN4C(=O)[C@H](Cc4ccccc4)N3C2=O)C=C2c3cccc4[nH]cc(c34)C[C@H]21 | inactive | 27.4 µM (active) and inactive | inactive | inactive | inactive | inactive | 3.87 µM (active) | – | – | – |
| CC(C)(C)NCC(O)c1ccccc1Cl (centres undefined) | inactive | inactive | inactive | inactive | inactive | inactive | inactive | inactive | inactive | – |
| CCOC(=O)c1cncn1C(C)c1ccccc1 (centres undefined) | inactive | inactive | inactive | inactive | – | inactive | inactive | – | inactive | – |
| CNC(=O)Oc1cccc(N=CN(C)C)c1 | inactive | inactive | – | inactive | inactive | inactive | inactive | inactive | inactive | – |
| C[C@H](N)[C@H](O)c1ccc(O)c(O)c1 | inactive | inactive | inactive | inactive | inactive | inactive | – | inactive | inactive | – |
| CCCC1CCCCN1 (centres undefined) | inactive | inactive | inactive | inactive | inactive | inactive | inactive | – | inactive | – |
| CN1CC[C@]23c4c5ccc(O)c4O[C@H]2[C@@H](O)CC[C@H]3[C@H]1C5 | inactive | inactive | inactive | – | inactive | inactive | inactive | – | inactive | – |
| O=[N+]([O-])O[C@H]1CO[C@H]2[C@@H]1OC[C@H]2O[N+](=O)[O-] | inactive | inactive | inactive | inactive | – | inactive | inactive | inactive | inactive | – |
| C#C[C@]1(O)CC[C@H]2[C@@H]3CCC4=CC(=O)CCC4=C3C=C[C@@]21CC | inactive | 13.3 µM (active) | inactive | – | inactive | inactive | – | inactive | inactive | – |
| CCN(C(C)=O)c1cccc(-c2ccnc3c(C#N)cnn23)c1 | inactive | inactive | inactive | inactive | inactive | inactive | – | inactive | inactive | – |
| O=C(O)C(O)C(O)C(=O)O (centres undefined) | inactive | inactive | – | inactive | inactive | inactive | inactive | inactive | inactive | – |
| CON(C)C(=O)Nc1ccc(Cl)cc1 | inactive | inactive | – | 27.3 µM (active) | inactive | inactive | – | inactive | inactive | – |
| O=C(NC(=O)c1cc(F)c(F)cc1Cl)Nc1cc(F)ccc1N1CCC(C(=O)O)CC1 | inactive | inactive | – | inactive | inactive | inactive | – | inactive | inactive | – |
| CCCCC1C(=O)NC(=O)N(C2CCCCC2)C1=O (centres undefined) | inactive | inactive | inactive | inactive | inactive | inactive | inactive | inactive | inactive | – |
| NCCc1cc(O)c(O)cc1O | inactive | inactive | inactive | inactive | inactive | inactive | inactive | – | inactive | – |
| CCCC[N+]1(C)[C@@H]2CC(OC(=O)[C@H](CO)c3ccccc3)C[C@H]1[C@@H]1O[C@@H]12 (some centres undefined) | inactive | inactive | inactive | inactive | inactive | inactive | inactive | inactive | inactive | – |
| CCCCCCCCCCCC[N+](C)(C)CCOc1ccccc1 | 48.6 µM (active) and inactive | 54.5 µM (active) and inactive | inactive | – | 61.1 µM (active) and inactive | inactive | 3.44 µM (active) and 473 nM (active) | 24.3 µM (active) | 48.6 µM (active) | – |
| CC[N+]1(CCOC(=O)C(O)(c2ccccc2)c2ccccc2)CCCCC1 | inactive | inactive | inactive | inactive | – | inactive | inactive | inactive | inactive | – |
| CCCN(CCC)C(=O)Cc1c(-c2ccc(Cl)cc2)nc2ccc(Cl)cn12 | inactive | inactive | inactive | inactive | inactive | inactive | inactive | – | – | – |
| CC(CC(C(N)=O)(c1ccccc1)c1ccccc1)N(C)C (centres undefined) | inactive | – | – | – | inactive | inactive | – | – | – | inactive |
| O=C(O)C(F)(F)C(F)(F)C(F)(F)C(F)(F)C(F)(F)C(F)(F)C(F)(F)C(F)(F)F | inactive | inactive | – | inactive | inactive | inactive | inactive | inactive | inactive | – |
| c1ccc2sc(SNC3CCCCC3)nc2c1 | inactive | inactive | inactive | inactive | inactive | inactive | 61.1 µM (active) | – | inactive | – |
| CCCCC(CC)CO[N+](=O)[O-] (centres undefined) | inactive | inactive | – | inactive | inactive | inactive | inactive | inactive | inactive | – |
| C[N+]1(CCF)[C@@H]2CC[C@H]1CC(OC(=O)C(O)(c1ccccc1)c1ccccc1)C2 (some centres undefined) | inactive | inactive | inactive | – | inactive | inactive | inactive | inactive | inactive | – |
| FC(Cl)(Cl)C(F)(Cl)Cl | inactive | inactive | – | inactive | inactive | inactive | inactive | inactive | inactive | – |
| CN(C)c1ccc(N=O)cc1 | 48.7 µM (active) and 48.6 µM (active) | 43.4 µM (active) and inactive | – | inactive | inactive | inactive | 15.4 µM (active) | – | 24.4 µM (active) and 27.3 µM (active) | – |
| CCOc1cccc(C2(N3CCN(c4ccccc4)CC3)CCC(C)CC2)c1 (centres undefined) | inactive | inactive | – | inactive | inactive | inactive | inactive | – | inactive | – |
| O=C(Cc1ccccc1)OCCc1ccccc1 | inactive | inactive | – | inactive | inactive | inactive | inactive | inactive | inactive | – |
